Data as given in PubChem BioAssay (NCATS).
Results filed as inconclusive are left out. A call without a number means that no potency is given here. Unmarked numbers belong to inactive results. Activity calls are given as the source filed them. The call rests on the fitted dose curve; in most records, active means well fitted curve in the direction sought with a large enough effect; inconclusive means small, poorly fitted or top-dose-only effect, or another doubt; inactive means no such curve, though single readings can be large; an effect the other way counts as inactive or inconclusive.

Key:
[1] = Quantitative High-Throughput drug screen in 47 multiple myeloma cell lines against the NCATS MIPE library collection: KMS12BM_JCRB cell viability assay (AID 1918971); further: nearly all actives have a fitted effect of over 35% in size; further: potency means the concentration at half of the fitted maximal effect
Summary of the method: (§1)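 Steps: seed 500 cells per well; pin-transfer MIPE 4.0 library; incubate 48 h at 37C, 5% CO2, humidified; add CellTiter-Glo, 5 min room temperature; read luminescence.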

[2] = Quantitative High-Throughput drug screen in 47 multiple myeloma cell lines against the NCATS MIPE library collection: KMS26_JCRB cell viability assay (AID 1918975); further: nearly all actives have a fitted effect of over 45% in size; further: potency means the concentration at half of the fitted maximal effect
Summary of the method: as §1

[3] = Quantitative High-Throughput drug screen in 47 multiple myeloma cell lines against the NCATS MIPE library collection: MMM1_PLB cell viability assay (AID 1918976); further: potency means the concentration at half of the fitted maximal effect; nearly all actives have a fitted effect of over 35% in size
Summary of the method: (§2)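 ATP-based luminescence (CellTiter-Glo, 5 min RT incubation) quantified surviving cells following two days' treatment with MIPE 4.0 agents at 37 °C, 5% CO2.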

[4] = Quantitative High-Throughput drug screen in 47 multiple myeloma cell lines against the NCATS MIPE library collection: NCIH929_DSMZ cell viability assay (AID 1918978); further: nearly all actives have a fitted effect of over 35% in size; further: potency means the concentration at half of the fitted maximal effect
Summary of the method: as §2

[5] = Quantitative High-Throughput drug screen in 47 multiple myeloma cell lines against the NCATS MIPE library collection: OCIMY1_PLB cell viability assay (AID 1918979); further: nearly all actives have a fitted effect of over 35% in size; further: potency means the concentration at half of the fitted maximal effect; on viability: series mostly up to about 46 µM
Summary of the method: as §2

[6] = Quantitative High-Throughput drug screen in 47 multiple myeloma cell lines against the NCATS MIPE library collection: MM1S_ATCC cell viability assay (AID 1918980); further: nearly all actives have a fitted effect of over 45% in size; further: potency means the concentration at half of the fitted maximal effect
Summary of the method: as §2

[7] = Quantitative High-Throughput drug screen in 47 multiple myeloma cell lines against the NCATS MIPE library collection: MM1R_ATCC cell viability assay (AID 1918981); further: nearly all actives have a fitted effect of over 35% in size; further: potency means the concentration at half of the fitted maximal effect
Summary of the method: as §2

[8] = Quantitative High-Throughput drug screen in 47 multiple myeloma cell lines against the NCATS MIPE library collection: LP1_DSMZ cell viability assay (AID 1918982); further: nearly all actives have a fitted effect of over 35% in size
Summary of the method: as §2

[9] = Quantitative High-Throughput drug screen in 47 multiple myeloma cell lines against the NCATS MIPE library collection: KMS28PE_JCRB cell viability assay (AID 1918983); further: nearly all actives have a fitted effect of over 35% in size; further: potency means the concentration at half of the fitted maximal effect
Summary of the method: as §2

[10] = Quantitative High-Throughput drug screen in 47 multiple myeloma cell lines against the NCATS MIPE library collection: OPM1_PLB cell viability assay (AID 1918989); further: nearly all actives have a fitted effect of over 40% in size; further: potency means the concentration at half of the fitted maximal effect
Summary of the method: as §2

[11] = Quantitative High-Throughput drug screen in 47 multiple myeloma cell lines against the NCATS MIPE library collection: XG6_PLB cell viability assay (AID 1919865); further: nearly all actives have a fitted effect of over 40% in size; further: potency means the concentration at half of the fitted maximal effect
Summary of the method: as §2

[12] = Quantitative High-Throughput drug screen in 47 multiple myeloma cell lines against the NCATS MIPE library collection: L363_DSMZ cell viability assay (AID 1918984); further: nearly all actives have a fitted effect of over 40% in size; further: potency means the concentration at half of the fitted maximal effect
Summary of the method: as §2

[13] = Quantitative High-Throughput drug screen in 47 multiple myeloma cell lines against the NCATS MIPE library collection: KMS34_JCRB cell viability assay (AID 1918985); further: nearly all actives have a fitted effect of over 40% in size; further: potency means the concentration at half of the fitted maximal effect
Summary of the method: as §2

[14] = Quantitative High-Throughput drug screen in 47 multiple myeloma cell lines against the NCATS MIPE library collection: SKMM1_PLB cell viability assay (AID 1919863); conditions: SKMM1 myeloma viability, CellTiter-Glo ATP, 48 h; viability: stronger effect = lower value
Summary of the method: as §2

[15] = Quantitative High-Throughput drug screen in 47 multiple myeloma cell lines against the NCATS MIPE library collection: KMS12PE_JCRB cell viability assay (AID 1918972); further: nearly all actives have a fitted effect of over 30% in size; further: potency means the concentration at half of the fitted maximal effect; on viability: series mostly up to about 46 µM
Summary of the method: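 Inhibition of cell viability is measured here. Each line was plated at 500 cells per well, treated with MIPE 4.0 drugs, kept 48 hours at 37C, then assayed for ATP content by CellTiter-Glo luminescence.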

[16] = Quantitative High-Throughput drug screen in 47 multiple myeloma cell lines against the NCATS MIPE library collection: KMS20_JCRB cell viability assay (AID 1918973); further: nearly all actives have a fitted effect of over 45% in size; further: potency means the concentration at half of the fitted maximal effect
Summary of the method: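 CellTiter-Glo luminescence (ATP) after 48 h compound exposure, 37C/5% CO2; 500 cells/well; MIPE 4.0 approved/investigational drugs pinned in; DMSO = 100%, media only = 0% viability.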

[17] = Quantitative High-Throughput drug screen in 47 multiple myeloma cell lines against the NCATS MIPE library collection: OCIMY5_PLB cell viability assay (AID 1918988); further: potency means the concentration at half of the fitted maximal effect; nearly all actives have a fitted effect of over 65% in size
Summary of the method: as §2

[18] = Quantitative High-Throughput drug screen in 47 multiple myeloma cell lines against the NCATS MIPE library collection: MOLP8_DSMZ cell viability assay (AID 1918977); further: nearly all actives have a fitted effect of over 45% in size
Summary of the method: as §2

[19] = Quantitative High-Throughput drug screen in 47 multiple myeloma cell lines against the NCATS MIPE library collection: U266_ATCC cell viability assay (AID 1919864); further: nearly all actives have a fitted effect of over 35% in size
Summary of the method: as §2

Compound: O=C(O)c1cn(-c2ccc(F)cc2)c2cc(N3CCNCC3)c(F)cc2c1=O
- Potency [1]: 2.35 µM (active)
- Potency [2]: inactive
- Potency [3]: 11.8 µM (active)
- Potency [4]: inactive
- Potency [5]: inactive
- Potency [6]: 20.9 µM (active)
- Potency [7]: inactive
- Potency [8]: inactive
- Potency [9]: inactive
- Potency [10]: inactive
- Potency [11]: inactive

Compound: COC(=O)N[C@H](C(=O)N[C@@H](Cc1ccccc1)[C@@H](O)CN(Cc1ccc(-c2ccccn2)cc1)NC(=O)[C@@H](NC(=O)OC)C(C)(C)C)C(C)(C)C
- Potency [1]: 20.9 µM (active)
- Potency [3]: 6.62 µM (active)
- Potency [4]: inactive
- Potency [5]: inactive
- Potency [6]: inactive
- Potency [12]: inactive
- Potency [13]: 20.9 µM (active)
- Potency [10]: inactive
- Potency [11]: inactive

Compound: Cc1ncc([N+](=O)[O-])n1CC(C)O (centres undefined)
- Potency [1]: inactive
- Potency [4]: 20.9 µM (active)
- Potency [6]: 14.8 µM (active)
- Potency [7]: inactive
- Potency [8]: inactive
- Potency [9]: inactive
- viability [14]: 126%

Compound: Cc1ccc(C(=O)c2cc(O)c(O)c([N+](=O)[O-])c2)cc1
- Potency [15]: 18.7 µM (active)
- Potency [16]: 20.9 µM (active)
- Potency [5]: inactive
- Potency [6]: 20.9 µM (active)
- Potency [8]: inactive
- Potency [9]: inactive
- Potency [12]: 16.6 µM (active)
- Potency [13]: inactive
- Potency [11]: 23.5 µM (active)

Compound: Cc1cccc(-c2[nH]ncc2-c2ccc3ncccc3n2)n1
- Potency [15]: inactive
- Potency [4]: inactive
- Potency [5]: inactive
- Potency [6]: 14.8 µM (active)
- Potency [9]: inactive
- Potency [12]: inactive
- Potency [13]: inactive
- viability [14]: 121%
- Potency [11]: inactive

Compound: CN(C)CCCC1(c2ccc(F)cc2)OCc2cc(C#N)ccc21 (centres undefined)
- Potency [15]: inactive
- Potency [2]: inactive
- Potency [5]: inactive
- Potency [6]: 18.7 µM (active)
- Potency [8]: inactive
- Potency [12]: inactive
- Potency [13]: inactive
- Potency [17]: 18.7 µM (active)
- Potency [10]: inactive
- viability [14]: 106%

Compound: CC1(C)C(=O)N(CCN2CCC(C(=O)c3ccc(F)cc3)CC2)c2ccccc21
- Potency [15]: 10.5 µM (active)
- Potency [16]: 4.18 µM (active)
- Potency [5]: 7.43 µM (active)
- Potency [6]: 20.9 µM (active)
- Potency [7]: 16.6 µM (active)
- Potency [9]: inactive
- Potency [12]: 13.2 µM (active)
- Potency [17]: 5.26 µM (active)
- Potency [10]: 10.5 µM (active)
- Potency [11]: 4.69 µM (active)

Compound: COCCCN1CCC(NC(=O)c2cc(Cl)c(N)c3c2OCC3)CC1
- Potency [15]: 16.6 µM (active)
- Potency [9]: inactive
- Potency [12]: 20.9 µM (active)
- Potency [13]: inactive

Compound: COc1cc(C(C)=O)ccc1OCCCN1CCC(c2noc3cc(F)ccc23)CC1
- Potency [15]: 20.9 µM (active)
- Potency [16]: 16.6 µM (active)
- Potency [2]: 0.0074 µM (active)
- Potency [3]: 18.7 µM (active)
- Potency [18]: inactive
- Potency [4]: 18.7 µM (active)
- Potency [5]: inactive
- Potency [7]: 16.6 µM (active)
- Potency [9]: inactive
- Potency [17]: 6.62 µM (active)
- viability [14]: 110%

Compound: N=C(N=C(N)N)N1CCOCC1
- Potency [15]: inactive
- Potency [16]: inactive
- Potency [4]: inactive
- Potency [5]: inactive
- Potency [6]: 10.5 µM (active)
- Potency [8]: inactive
- Potency [9]: inactive
- Potency [13]: inactive
- Potency [10]: inactive
- viability [14]: 125%

Compound: CC(C)[C@H](N)C(=O)OCCOCn1cnc2c(=O)[nH]c(N)nc21
- Potency [15]: 23.5 µM (active)
- Potency [2]: inactive
- Potency [4]: inactive
- Potency [5]: inactive
- Potency [7]: inactive
- Potency [8]: inactive
- Potency [9]: 14.8 µM (active)
- Potency [10]: inactive
- Potency [19]: inactive

Compound: O=C1NC(=O)C(c2ccccc2[N+](=O)[O-])=C1Nc1ccc(O)c(Cl)c1
- Potency [15]: 10.5 µM (active)
- Potency [5]: inactive
- Potency [8]: inactive
- Potency [12]: inactive
- Potency [10]: inactive
- viability [14]: 110%
- Potency [19]: inactive
- Potency [11]: 6.62 µM (active)

Compound: CCOC(=O)c1c(C)n(C)c2ccc(O)cc12
- Potency [15]: inactive
- Potency [16]: inactive
- Potency [2]: inactive
- Potency [18]: inactive
- Potency [4]: inactive
- Potency [5]: inactive
- Potency [7]: inactive
- Potency [8]: inactive
- Potency [9]: inactive
- Potency [12]: inactive
- Potency [13]: 3.72 µM (active)
- Potency [17]: 3.72 µM (active)
- Potency [10]: inactive
- viability [14]: 121%

Compound: CN(c1nccc(=O)[nH]1)C1CCN(c2nc3ccccc3n2Cc2ccc(F)cc2)CC1
- Potency [15]: inactive
- Potency [16]: 6.62 µM (active)
- Potency [18]: inactive
- Potency [4]: 13.2 µM (active)
- Potency [5]: inactive
- Potency [6]: 11.8 µM (active)
- Potency [8]: inactive
- Potency [9]: inactive
- Potency [12]: inactive
- Potency [13]: inactive
- Potency [10]: 26.4 µM (active)
- viability [14]: 125%

Compound: CCC(C)(Oc1ccc(C2(c3ccc(OC(C)(CC)C(=O)O)cc3)CCCCC2)cc1)C(=O)O (centres undefined)
- Potency [15]: inactive
- Potency [18]: inactive
- Potency [4]: inactive
- Potency [5]: inactive
- Potency [7]: inactive
- Potency [8]: inactive
- Potency [12]: inactive
- Potency [10]: inactive
- viability [14]: 130%
- Potency [19]: inactive
- Potency [11]: inactive
